AI-2 QS mod = modulators of Vibrio harveyi AI-2 quorum sensing system. Vibrio harveyi JMH597 AI-2 luminescence/OD600 ratio, 9 h; active compounds read low; strain lacks LuxN and CqsS sensors; 0 = neutral-control median. activity change, % at 7.5 µM. actives 0.4% (n = 300,000); in the data active = activity change below about -75%, passing the limit was not always enough;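 note: luminescence divided by OD600 gain over 9 h not by final OD600 alone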
Mot1-301 SUMO = inhibitors of SUMOylation pathway: yeast Mot1-301 growth rescue; S. cerevisiae Mot1-301 growth rescue, ATP luminescence, 38.5C; percent above DMSO median, 100 means doubled; growth rescue, % at 18.8 µM; actives 1% (n = 320,000); AID 2716;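 active = every valid replicate shows activation above 250% relative to neutral control wells; inactive = the rest, any valid replicate at or below 250%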;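 note: OY570 slx delta 5 strain wells were the positive control but not used for scaling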
ALR inh = inhibitors of human sulfhydryl oxidase ALR. purified ALR, DTT oxidation, H2O2 HRP-luminol luminescence. inhibition, % (no concentration beside the values). actives 3.8% (n = 290,000). AID 485317;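 active = mean replicate inhibition above about 79%, with every replicate also reaching it, limit read from the data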
Target sequence (P55789 whole entry, looked up): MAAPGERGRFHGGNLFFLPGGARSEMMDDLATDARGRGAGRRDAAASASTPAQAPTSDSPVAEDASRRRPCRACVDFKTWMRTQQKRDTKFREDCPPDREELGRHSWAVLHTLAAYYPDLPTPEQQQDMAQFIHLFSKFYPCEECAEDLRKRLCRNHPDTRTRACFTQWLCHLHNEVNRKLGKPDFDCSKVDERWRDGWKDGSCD
HIF act = HIF pathway transcriptional activation | U2OS HRE-luciferase reporter, luminescence; normalized: DMSO 0%, desferrioxamine 100% | actives 0.32% (n = 300,000) | activation, % at 7.5 µM (by protocol) | AID 1910;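 active = mean activation of at least 10% of the iron chelator positive control signal, with at least half of replicates also reaching 10%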
An asterisk follows results filed as active; ? = inconclusive; . = no result shown; ! = a repeat was not active. Only some compounds are listed: those with a hit (about 4.8% of all), similar ones and a draw of the others.

SMILES	AI-2 QS mod	Mot1-301 SUMO	ALR inh	HIF act
COc1ccc(/C=N\NS(=O)(=O)c2ccc(Br)cc2)cc1COc1ccccc1[N+](=O)[O-]	16	-11	-3	0
CS(=O)(=O)Nc1ccccc1C(=O)N1CCN(c2ccccc2)CC1	17	1	98*	1
Cc1cccc(N=C(NO)c2nonc2N)c1	1	-10	89*	-1
O=C(Cc1ccccc1F)Nc1ccccc1N1CCCC1	15	7	98*	0
S=C(NCCNC(=S)Nc1ccccc1)Nc1ccccc1	-9	3	-12	0
O=S(=O)(c1ccccc1)N1N=C(c2ccc(Br)cc2)CC1c1ccco1 (stereo unspecified)	30	-3	-3	-1
CCN(Cc1ccccc1)c1ccc(/C=N/N=C(N)N)cc1	27	-24	99*	-5
COc1ccc(C(=O)Nc2ccc(S(=O)(=O)Nc3cc(C)nc(C)n3)cc2)cc1	24	193	0	0
O=C(Cn1cccc1C(=O)c1ccccc1)NCCc1ccccc1	7	-1	-4	0
CCOc1ccc(N2C(=O)CNC2=S)cc1	14	-6	91*	0
CC(=O)Nc1ccc(NC(=O)CSc2nc(N)c(NC(=O)c3ccco3)c(=O)[nH]2)cc1	4	-9	99*	0
Nc1ccc(Oc2ccc3c(c2)C(=O)N(CC2CCCO2)C3=O)cc1 (stereo unspecified)	-10	284*	-9	-2
O=C(O)c1cc(N/N=C/C=C/c2ccccc2[N+](=O)[O-])ccc1Cl	9	-7	99*	2
O=C(O)CCCC(=O)N1CCN(c2nc(-c3ccccc3)c3ccccc3n2)CC1	19	-14	77*	0
COCCCNC(=S)NNC(=S)Nc1cccc(Cl)c1	22	6	78*	0
COCC(=O)N1CCC(Oc2ccc(C(=O)N3CCSCC3)cc2)CC1	18	-19	-2	1
Cc1ccc2nc(C(=O)N3CCCC(Nc4ccc(F)cc4)C3)cn2c1 (stereo unspecified)	24	6	30	1
CN(C)S(=O)(=O)c1ccc(-c2csc(N/N=C/c3ccc(O)cc3)n2)cc1	12	7	.	2
COc1ccc(/C=C2\SC(=O)N(CCCC(=O)Nc3cc(Cl)ccc3C(=O)O)C2=O)cc1	.	1	10	.
COc1ccc(C(NC(C)=O)c2ccc3cccnc3c2O)c(OC)c1 (stereo unspecified)	-6	96	-11	65*
CCCCOC(=O)c1ccc(NC(=O)C(=O)NCCN(C)C)cc1	26	62	-10	1
CCc1cc(Cn2nc(-c3ccccc3)cc2C(=O)NCc2cccc(Br)c2)on1	.	-1	-2	.
CC1CCCN(C(=O)COc2ccc(Nc3ccccc3)cc2)C1 (stereo unspecified)	23	-6	99*	-1
O=C(CSc1nc2ccccc2s1)NNC(=O)Nc1ccc(Cl)c(Cl)c1	3	6	-12	-2
Cc1cc(SCC(=O)N/N=C/c2ccc(O)c(O)c2)nc2ccccc12	10	12	.	-1
SMILES	AI-2 QS mod	Mot1-301 SUMO	ALR inh	HIF act
O=C(COC(=O)c1ccc(Cl)nc1)NNC(=O)c1ccc(Br)cc1	.	0	-1	.
CC(C)(C)NC(=O)NC(=O)CN1CCCc2ccccc21	-12	-10	96*	.
CN(C)C=NC(=O)c1cn(-c2ccc(F)cc2)c(=O)c2ccccc12	12	-1	-5	58*
CCC(C)Nc1nc2c(c(=O)[nH]c(=O)n2C)n1CCOc1ccccc1 (stereo unspecified)	7	6	98*	-1
CCn1c(=O)c(C(=O)CN(C)CC(=O)Nc2cccc(F)c2)c(N)n(Cc2ccccc2)c1=O	.	-5	-2	.
COc1ccc(-c2[nH]c(-c3ccc4c(c3)OCO4)nc2-c2ccccc2)cc1	23	18	.	1
O=C(O)/C=C/C(=O)Nc1ccc(-c2ccccc2)cc1	44	-10	98*	-1
C=CCc1cc(OC)ccc1OCC(O)CN1CCN(c2ccc(OC)cc2)CC1 (stereo unspecified)	3	0	79*!	0
CCn1c(SCC(=O)Nc2ccc(N(C)C)cc2)nnc1-c1cccc(C)c1	7	-3	99*	0
COc1ccc(C(=O)CSc2nncn2C)cc1	9	8	15	22*
Cc1ccc(S(=O)(=O)Nc2cc(-c3ccc(Cl)cc3)nn2C)cc1	28	-12	11	19*
C=CCn1c(N)c(C(=O)OCC)sc1=S	16	2	99*	0
O=C(CSc1nnc(CNC(=O)c2cccs2)o1)Nc1cccc(Cl)c1	38	-4	98*	0
CC1CC(C)CN(C(=O)c2ccc3ncsc3c2)C1 (stereo unspecified)	.	62	79*	.
CC(C)CN(C(=O)COC(=O)c1ccc2c(c1)OCCO2)c1c(N)n(Cc2ccccc2)c(=O)[nH]c1=O	24	7	-18	0
O=C(c1nnsc1S(=O)c1ccc(Cl)cc1)N1CCOCC1 (stereo unspecified)	-53	.	.	-2
Cc1[nH]c(C)c(S(=O)(=O)N2CCN(c3ccccc3)CC2)c1C(=O)N1CCCCC1	15	45	?	0
C/C(=N\Nc1ccc(Cl)c(C(=O)O)c1)c1cccc([N+](=O)[O-])c1	9	-2	98*	1
COc1ccc(N2CCN(C(CNC(=O)c3ccco3)c3ccco3)CC2)cc1 (stereo unspecified)	9	-14	91*	-1
CCOC(=O)c1cccc(NC(=O)Cn2cc3c(n2)CCC(C)C3)c1 (stereo unspecified)	-77*	55	-12	0
COc1ccc(NC(=S)c2ccc(N(C)C)cc2)cc1	6	.	6	36*
CCOc1ccc(NC(=O)C2CCN(C(=O)C3CC(=O)N(c4ccc(C)cc4)C3)CC2)cc1 (stereo unspecified)	15	-6	-16	0
Clc1ccc(CSc2ccc(-c3ccccn3)nn2)cc1	12	-27	-19	24*
O=C(Cn1c(=O)oc2cc(S(=O)(=O)N3CCc4ccccc43)ccc21)N1CCCCC1	27	10	88*	.
Cc1ccc(C(=O)COC(=O)CN2C(=O)C3C4CC(C(Br)C4Br)C3C2=O)cc1 (stereo unspecified)	14	115	-2	0
CCOC(=O)c1cc2sc(C)cc2n1C(C)C(=O)OCC (stereo unspecified)	6	-3	1	0
Cc1oc(-c2ccccc2Cl)nc1CS(=O)CC(=O)NCc1ccc2c(c1)OCO2 (stereo unspecified)	6	0	82*	0
Cc1cc(C)cc(OCC(=O)NNC(=O)c2cc(C)[nH]n2)c1	28	-10	-7	-1
O=C(CN1CCOc2ccccc21)NCc1ccc(Cl)cc1	6	-13	99*	0

Bioassay records (PubChem)
